Results filed as inconclusive are left out. Active and inactive are the calls of the source. Calls follow the shape of the dose curve; as a rule, active = well fitted inhibition curve with a large enough effect; inconclusive = small, poorly fitted or top-dose-only effect; inactive = no such curve, though single readings can be large or run the other way.
Assay: Primary qHTS for small molecule stabilizers of the endoplasmic reticulum resident proteome: Secreted ER Calcium Modulated Protein (SERCaMP) assay (AID 1508630)
Settings: SH-SY5Y GLuc-SERCaMP (Gaussia luciferase released on ER calcium loss) secretion, thapsigargin, luminescence; series mostly up to 38.4 µM
Outline: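 The SH-SY5Y reporter protocol was run at 3 concentrations up to 38.3 uM (primary) or 11 concentrations (follow-up): 16 h compound, 100 nM thapsigargin for 4 h, then extracellular luciferase luminescence.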

Potency, inactive:
COC(=O)N1CCC2(CCCN(Cc3ccccc3OC)C2)CC1
Cc1noc(C)c1C(=O)N1CCC[C@@]2(CCN(Cc3ccccc3)C2)C1
O=S(=O)(c1ccccc1)N1CCC2(CCCN(c3ncccn3)C2)CC1
COc1ccc(NC(=O)N2CCCC3(CCNCC3)C2)cc1
COc1ccc(NC(=O)N2CC3(CCN(C(C)=O)CC3)C2)cc1
CC(=O)N1CCC2(CC1)CN(c1ccccc1)C2
COc1ccccc1CN1CC[C@@]2(CCCN(C(=O)c3cccn3C)C2)C1
Cn1cccc1C(=O)N1CCC[C@@]2(CCN(Cc3cc(C(F)(F)F)cc(C(F)(F)F)c3)C2)C1
COc1ccccc1CN1CC[C@@]2(CCCN(C(C)=O)C2)C1
COc1ccccc1CN1CC[C@@]2(CCCN(S(C)(=O)=O)C2)C1
O=C(c1csnn1)N1CCC2(CC1)CN(c1ccccc1)C2
COc1ccc(NC(=O)N2CC[C@@]3(CCCN(C(=O)c4cnccn4)C3)C2)cc1
CC(C)CN1CC[C@@]2(CCCN(C(=O)c3csnn3)C2)C1
CC(=O)N1CCC2(CC1)CCN(C(=O)Nc1cccc(F)c1)CC2
O=C(c1cnccn1)N1CCC2(CCCN(c3ccccc3)C2)CC1
O=C(c1ccncc1)N1CCC2(CC1)CCN(C(c1ccccc1)c1ccccc1)CC2
COCC(=O)N1CCC[C@@]2(CCN(C(=O)Nc3cccc(F)c3)C2)C1
CC(C)NC(=O)N1CCCC2(CCN(C(=O)c3cccc(F)c3)CC2)C1
COc1ccccc1CN1CCC2(CC1)CCN(C(C)=O)CC2
N#Cc1ccc(CN2CCCC3(CCN(C(=O)c4cccc(F)c4)CC3)C2)cc1
O=C(c1ccco1)N1CCC2(CC1)CN(C(c1ccccc1)c1ccccc1)C2
CS(=O)(=O)N1CCC2(CC1)CN(Cc1cc(C(F)(F)F)cc(C(F)(F)F)c1)C2
CC(C)NC(=O)N1CCCC2(CCN(C(=O)c3cc(C(F)(F)F)cc(C(F)(F)F)c3)CC2)C1
N#Cc1cccc(NC(=O)N2CCC3(CC2)CCN(C(=O)c2csnn2)CC3)c1
O=C(Oc1ccccc1)N1CCC[C@@]2(CCN(c3ncccn3)C2)C1
COCC(=O)N1CCC[C@@]2(CCN(Cc3ccccc3OC)C2)C1
CC(C)NC(=O)N1CC[C@@]2(CCCN(C(=O)c3cc(C(F)(F)F)cc(C(F)(F)F)c3)C2)C1
O=C(Nc1cccc(F)c1)N1CC[C@@]2(CCCNC2)C1
COCC(=O)N1CCC2(CCCN(C(=O)Nc3ccc(OC)cc3)C2)CC1
O=C(c1ccco1)N1CCC[C@@]2(CCN(Cc3ccccc3)C2)C1
CC(=O)N1CCC2(CCCN(C(c3ccccc3)c3ccccc3)C2)CC1
COc1cccc(-c2ccc3ncnc(NC4CCNCC4)c3c2)c1
COc1ccccc1CN1CCCC2(CCN(S(C)(=O)=O)CC2)C1
O=C(c1csnn1)N1CCC[C@@]2(CCN(Cc3nccs3)C2)C1
O=C(c1csnn1)N1CCC2(CC1)CCN(c1ccccc1)CC2
CC(C)CN1CC[C@@]2(CCCN(C(=O)c3cnccn3)C2)C1
CN(C)c1ncc2ncc(=O)n(Cc3ccc(F)cc3)c2n1
O=C(c1ccco1)N1CCC[C@@]2(CCN(c3ccccc3)C2)C1
CC(C)CN1CC[C@@]2(CCCN(S(=O)(=O)c3ccccc3)C2)C1
